First the molecules themselves.
B1: PhoQ; a variant is named by its letters at X, in order, P23837 (parent)
chain: MKKLLRLFFPLSLRVRFLLATAAVVLVLSLAYGMVALIGYSVSFDKTTFRLLRGESNLFYTLAKWENNKLHVELPENIDKQSPTMTLIYDENGQLLWAQRDVPWLMKMIQPDWLKSNGFHEIEADVNDTSLLLSGDHSIQQQLQEVREDDDDAEMTHSVAVNVYPATSRMPKLTIVVVDTIPVELKSSYMVWSWFIYVLSANLLLVIPLLWVAAWWSLRPIEALAKEVRELEEHNRELLNPATTRELTSLVRNLNRLLKSERERYDKYRTTLTDLTHSLKTPLXXLQXXLRSLRSEKMSVSDAEPVMLEQISRISQQIGYYLHRASMRGGTLLSRELHPVAPLLDNLTSALNKVYQRKGVNISLDISPEISFVGEQNDFVEVMGNVLDNACKYCLEFVEISARQTDEHLYIVVEDDGPGIPLSKREVIFDRGQRVDTLRPGQGVGLAVAREITEQYEGKIVAGESMLGGARMEVIFGRQHSAPKDE

We go through 157 variants from a collection of fitness landscapes (doi:10.1126/science.1257360).

In all, about 140,000 sequences were measured (“enrichment ratio after two sorts for PhoP signalling”: median about 0, highest 2% from about 11 on). The entries come from a sample that favours the highest values as a whole.

Variants of B1 are the subject of the test. In words: enrichment ratio after two sorts for PhoP signalling (ratio (wild type AVST 3.29)); higher = more functional. Conditions: with PhoP (E. coli).
In the case of SPEK, the enrichment ratio was at most 0.25.

Consider PFML, for which the enrichment ratio is at most 0.25.

On to SGNG, for which the enrichment ratio is at most 0.25.

Take TKIS: the enrichment ratio was found to be 4.17.

MKIM: the enrichment ratio was at most 0.25.

Turning to TKIV, the enrichment ratio came to 11.9.

In the case of TKIM, the enrichment ratio amounted to 15.1.

As to AKIM, the enrichment ratio is 4.82.

TKQV: the enrichment ratio is 4.75.

With SEYW, the enrichment ratio was at most 0.25.

For QMAQ, the enrichment ratio is at most 0.25.

On to QWLW, for which the enrichment ratio was at most 0.25.

As to LLLD, the enrichment ratio is at most 0.25.

Consider NKIV, for which the enrichment ratio is at most 0.25.

As for TKLA, the enrichment ratio came to 4.75.

Turning to TKLS, the enrichment ratio was 19.9.

Take AILS: the enrichment ratio was 9.63.

Take AKLS: the enrichment ratio was 13.1.

For the variant AKLA, the enrichment ratio turned out to be 5.14.

In the case of MKLS, the enrichment ratio is at most 0.25.

Take QRQP: the enrichment ratio is at most 0.25.

As for INTT, the enrichment ratio is at most 0.25.

Regarding TEHN, the enrichment ratio turned out to be 11.9.

In the case of TEQI, the enrichment ratio came out at 15.

For the variant NEQM, the enrichment ratio is at most 0.25.

For NEQI, the enrichment ratio is at most 0.25.

TEQP: the enrichment ratio is at most 0.25.

As for TEQM, the enrichment ratio was 17.8.

Consider MEQI, for which the enrichment ratio is at most 0.25.

As for MEHN, the enrichment ratio was at most 0.25.

On to AQQM, for which the enrichment ratio is at most 0.25.

Turning to TEQA, the enrichment ratio was 13.7.

Regarding TEQH, the enrichment ratio worked out at 3.62.

As to YYHN, the enrichment ratio is at most 0.25.

Regarding LPHR, the enrichment ratio is at most 0.25.

As for ADGW, the enrichment ratio was at most 0.25.

On to NDRR, for which the enrichment ratio was at most 0.25.

Turning to IIAQ, the enrichment ratio was at most 0.25.

SFDP: the enrichment ratio was at most 0.25.

VFVP: the enrichment ratio was at most 0.25.

In the case of IQIY, the enrichment ratio was at most 0.25.

As for TEQN, the enrichment ratio came to 34.8.

Turning to QEQY, the enrichment ratio was at most 0.25.

Regarding WQIY, the enrichment ratio was at most 0.25.

For TEQY, the enrichment ratio was found to be 12.5.

In the case of TEGY, the enrichment ratio stood at 1.36.

Turning to ADQI, the enrichment ratio is at most 0.25.

As for TEEN, the enrichment ratio was 3.06.

On to TEYM, for which the enrichment ratio was at most 0.25.

For AQIY, the enrichment ratio was 24.

Turning to AQQI, the enrichment ratio is 14.3.

Regarding AKQI, the enrichment ratio was at most 0.25.

For the variant DNYP, the enrichment ratio is at most 0.25.

With EFNV, the enrichment ratio is at most 0.25.

As for FGIV, the enrichment ratio worked out at 2.4.

Regarding ALMP, the enrichment ratio was at most 0.25.

Turning to MHTV, the enrichment ratio was at most 0.25.

For FMAD, the enrichment ratio is at most 0.25.

For the variant GMNN, the enrichment ratio was at most 0.25.

As for WNWL, the enrichment ratio is at most 0.25.

For SGSI, the enrichment ratio turned out to be 15.9.

SSSR: the enrichment ratio is at most 0.25.

As for STSI, the enrichment ratio worked out at 8.26.

Take SSSK: the enrichment ratio is at most 0.25.

For TVTG, the enrichment ratio was determined as 15.3.

On to KSTG, for which the enrichment ratio is at most 0.25.

SQSI: the enrichment ratio is 16.7.

On to SRSI, for which the enrichment ratio was at most 0.25.

With SPTG, the enrichment ratio is at most 0.25.

As to SGSK, the enrichment ratio was at most 0.25.

As to SSSI, the enrichment ratio amounted to 15.2.

With SGDH, the enrichment ratio is at most 0.25.

For MQVF, the enrichment ratio amounted to 1.6.

In the case of KTET, the enrichment ratio was at most 0.25.

Regarding FTCL, the enrichment ratio was determined as 9.73.

Regarding RLFE, the enrichment ratio is at most 0.25.

For the variant YKMG, the enrichment ratio is at most 0.25.

As for LISD, the enrichment ratio is at most 0.25.

With SESR, the enrichment ratio stood at 4.3.

As to KSSI, the enrichment ratio is at most 0.25.

For the variant TLSI, the enrichment ratio stood at 18.6.

TSSI: the enrichment ratio was determined as 19.5.

On to SESI, for which the enrichment ratio turned out to be 12.7.

VLSI: the enrichment ratio was at most 0.25.

As to LLSI, the enrichment ratio is at most 0.25.

Turning to TVSI, the enrichment ratio came to 17.4.

In the case of DDSI, the enrichment ratio is at most 0.25.

With SPSI, the enrichment ratio is at most 0.25.

On to NVSI, for which the enrichment ratio was at most 0.25.

Regarding FSSI, the enrichment ratio was 0.692.

For the variant DSES, the enrichment ratio is at most 0.25.

On to NHHT, for which the enrichment ratio was at most 0.25.

As for VGTA, the enrichment ratio was at most 0.25.

Turning to EQHP, the enrichment ratio is at most 0.25.

For LVPM, the enrichment ratio was at most 0.25.

As to QFFS, the enrichment ratio is at most 0.25.

Turning to TTNV, the enrichment ratio stood at 7.65.

Consider PFAG, for which the enrichment ratio is at most 0.25.

On to DGGW, for which the enrichment ratio is at most 0.25.

In the case of SNSI, the enrichment ratio came out at 12.4.

Regarding SISI, the enrichment ratio was determined as 19.1.

On to WLSI, for which the enrichment ratio was at most 0.25.

KLSI: the enrichment ratio was at most 0.25.

With KYSI, the enrichment ratio is at most 0.25.

SNSK: the enrichment ratio was at most 0.25.

Regarding SNSR, the enrichment ratio was at most 0.25.

Consider SLSI, for which the enrichment ratio was 12.7.

Take RISI: the enrichment ratio is at most 0.25.

Take MVAF: the enrichment ratio was found to be 8.08.

With VNTQ, the enrichment ratio is at most 0.25.

Consider FEKW, for which the enrichment ratio was at most 0.25.

Regarding RVKS, the enrichment ratio is at most 0.25.

With YPRG, the enrichment ratio is at most 0.25.

On to SCGD, for which the enrichment ratio is at most 0.25.

Regarding SCPI, the enrichment ratio is 15.2.

As for SCSK, the enrichment ratio came to 14.3.

Consider SCPM, for which the enrichment ratio came to 7.6.

Turning to SCPA, the enrichment ratio was at most 0.25.

Regarding SCSR, the enrichment ratio came out at 6.9.

With PQKP, the enrichment ratio is at most 0.25.

Consider RTKL, for which the enrichment ratio is at most 0.25.

On to YQFF, for which the enrichment ratio was at most 0.25.

On to PSPG, for which the enrichment ratio is at most 0.25.

As to GCSN, the enrichment ratio amounted to 3.22.

With QCWG, the enrichment ratio was 1.24.

As to GCSG, the enrichment ratio turned out to be 6.35.

QCSK: the enrichment ratio is at most 0.25.

Consider QCSG, for which the enrichment ratio came out at 32.

For QCSN, the enrichment ratio is 17.6.

Regarding YSWT, the enrichment ratio is at most 0.25.

For the variant VTWY, the enrichment ratio was at most 0.25.

For the variant LKQC, the enrichment ratio was at most 0.25.

For MYLH, the enrichment ratio was at most 0.25.

YKYI: the enrichment ratio is at most 0.25.

KDCA: the enrichment ratio is at most 0.25.

For ADCS, the enrichment ratio was at most 0.25.

On to FDCA, for which the enrichment ratio is at most 0.25.

Turning to TDCI, the enrichment ratio is at most 0.25.

Regarding LTCQ, the enrichment ratio is at most 0.25.

TDCA: the enrichment ratio came out at 14.6.

TDCS: the enrichment ratio was found to be 11.3.

For the variant TDCQ, the enrichment ratio is 20.3.

For FDCQ, the enrichment ratio was at most 0.25.

Regarding ERGV, the enrichment ratio is at most 0.25.

On to TKWP, for which the enrichment ratio is at most 0.25.

As to RGMY, the enrichment ratio is at most 0.25.

With AGMY, the enrichment ratio stood at 20.

Take TKMY: the enrichment ratio stood at 24.

Regarding TGMY, the enrichment ratio stood at 12.7.

As for KYMY, the enrichment ratio is at most 0.25.

As for ADMY, the enrichment ratio was 0.253.

Turning to HKMY, the enrichment ratio is at most 0.25.

On to NGMY, for which the enrichment ratio was at most 0.25.

For the variant SWMY, the enrichment ratio was at most 0.25.

As for PTMY, the enrichment ratio was at most 0.25.

As for AIMY, the enrichment ratio came out at 6.62.

Regarding STMY, the enrichment ratio turned out to be 12.6.
